Reference: PubChem BioAssay (NCATS)
Records with an inconclusive call do not appear. The source made the active and inactive calls. Calls follow the shape of the dose curve; as a rule, active = well fitted curve in the direction sought with a large enough effect; inconclusive = small, poorly fitted or top-dose-only effect, or another doubt; inactive = no such curve, though single readings can be large; an effect the other way counts as inactive or inconclusive.

What was measured:
[1] = qHTS of pediatric cancer cell lines to identify multiple opportunities for drug repurposing: Primary screen for NB1643 cells (AID 1347099); also: nearly all actives have a fitted effect of over 50% in size; also: potency is read from the fitted curve at half-maximal effect;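 as to activity change, negative = cytotoxic: plate controls were DMSO neutral control for no effect and bortezomib positive control for full effect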
Outline: (§1)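 500-1,000 cells/well; 5 h pre-incubation 37 °C/5% CO2; compound pinned; 48 h; CellTiter-Glo, 15 min RT; luminescence. MIPE 11-pt from 0.78 nM, NPC 8-pt from 0.59 nM final. Bortezomib 2.3 µM final as positive control.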

[2] = qHTS of pediatric cancer cell lines to identify multiple opportunities for drug repurposing: Primary screen for LAN-5 cells (AID 1347100); also: potency is read from the fitted curve at half-maximal effect;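 as to activity change, negative = cytotoxic: plate controls were DMSO neutral control for no effect and bortezomib positive control for full effect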
Outline: (§2)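 Cells (500-1,000/well) rested 5 h, then received compounds for 48 h; metabolically active cells were measured by CellTiter-Glo luminescence. Final concentrations spanned up to 46 µM (MIPE, 11-point) or 0.59 nM-46 µM (NPC, 8-point) in primary screens, 11-point in follow-ups.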

[3] = qHTS of pediatric cancer cell lines to identify multiple opportunities for drug repurposing: Primary screen for BT-12 cells (AID 1347101); also: nearly all actives have a fitted effect of over 25% in size; also: potency is read from the fitted curve at half-maximal effect;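 as to activity change, negative = cytotoxic: plate controls were DMSO for no effect and bortezomib positive control for full effect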
Outline: as §2

[4] = qHTS of pediatric cancer cell lines to identify multiple opportunities for drug repurposing: Primary screen for Rh18 cells (AID 1347102); also: nearly all actives have a fitted effect of over 65% in size; also: potency is read from the fitted curve at half-maximal effect; as to activity change, negative = cytotoxic: % is scaled to controls: 0 for no effect and ±100 for the full control effect
Outline: as §2

[5] = qHTS of pediatric cancer cell lines to identify multiple opportunities for drug repurposing: Primary screen for OHS-50 cells (AID 1347103); also: nearly all actives have a fitted effect of over 40% in size; also: potency is read from the fitted curve at half-maximal effect;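 as to activity change, negative = cytotoxic: plate controls were DMSO neutral control for no effect and bortezomib positive control for full effect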
Outline: as §2

[6] = qHTS of pediatric cancer cell lines to identify multiple opportunities for drug repurposing: Primary screen for RD cells (AID 1347104); also: nearly all actives have a fitted effect of over 55% in size; also: potency is read from the fitted curve at half-maximal effect;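 as to activity change, negative = cytotoxic: plate controls were DMSO for no effect and bortezomib for full effect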
Outline: as §1

[7] = qHTS of pediatric cancer cell lines to identify multiple opportunities for drug repurposing: Primary screen for MG 63 (6-TG R) cells (AID 1347105); also: % is scaled to controls: 0 for no effect and ±100 for the full control effect; nearly all actives have a fitted effect of over 50% in size
Outline: as §1

[8] = qHTS of pediatric cancer cell lines to identify multiple opportunities for drug repurposing: Primary screen for control Hh wild type fibroblast cells (AID 1347106);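 also: series mostly up to about 46 µM; % is scaled to controls: 0 for no effect and ±100 for the full control effect; a drop in luminescence marks cytotoxicity and a rise apparent proliferation; nearly all actives have a fitted effect of over 55% in size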
Outline: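 Cells (500-1,000/well) in growth media were settled 5 h at 37 degrees C, then given compounds for 48 h. Viability was read as CellTiter-Glo luminescence. Primary runs used MIPE at 11 points (0.78 nM-46 µM) and NPC at 8 points (0.59 nM-46 µM); follow-ups used 11 points.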

[9] = qHTS of pediatric cancer cell lines to identify multiple opportunities for drug repurposing: Primary screen for Rh30 cells (AID 1347107); also: nearly all actives have a fitted effect of over 75% in size; also: potency is read from the fitted curve at half-maximal effect; as to activity change, negative = cytotoxic: series mostly up to about 46 µM; % is scaled to controls: 0 for no effect and ±100 for the full control effect
Outline: as §2

[10] = qHTS of pediatric cancer cell lines to identify multiple opportunities for drug repurposing: Primary screen for Rh41 cells (AID 1347108); also: nearly all actives have a fitted effect of over 70% in size; also: potency is read from the fitted curve at half-maximal effect;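 as to activity change, negative = cytotoxic: series mostly up to about 46 µM; luminescence drop marks cytotoxic hits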
Outline: as §1

O=C(c1ccc(C(=O)N2CCC(N3CCCC3)CC2)c(Nc2ccccc2)c1)N1CCC(N2CCCC2)CC1
inactive: Potency [1] | Potency [2] | Potency [3] | Potency [4] | Potency [5] | Potency [6] | Potency [7] | Potency [8]

Cc1cn([C@@H]2C[C@@H](O)[C@H](CO)O2)c(=O)[nH]c1=O
inactive: Potency [1] | Potency [2] | Potency [3] | Potency [4] | Potency [5] | Potency [6] | Potency [7] | Potency [8] | Potency [9] | Potency [10]

CC1(C)OC2CC3C4CC(F)C5=CC(=O)C=CC5(C)C4C(O)CC3(C)[C@]2(C(=O)CO)O1 (stereo partly drawn)
inactive: Potency [1] | Potency [2] | Potency [3] | Potency [4] | Potency [5] | Potency [6] | Potency [7] | Potency [8] | Potency [9]

CCN1C[C@H](C)n2c(c(O)c3c(=O)n(Cc4ccc(F)c(Cl)c4)nc(C(=O)NC)c32)C1=O
inactive: Potency [1] | Potency [2] | Potency [3] | Potency [4] | Potency [5] | Potency [6] | Potency [8] | Potency [9]

CCCCC(F)(F)[C@@]1(O)CC[C@H]2[C@H](CC(=O)[C@@H]2CCCCCCC(=O)O)O1
inactive: Potency [1] | Potency [2] | Potency [3] | Potency [4] | Potency [5] | Potency [6] | Potency [8] | Potency [9]

COc1ccnc(CS(=O)c2nc3ccc(OC(F)F)cc3[nH]2)c1OC (stereo not drawn)
inactive: Potency [1] | Potency [2] | Potency [3] | Potency [4] | Potency [5] | Potency [6] | Potency [8] | Potency [9] | Potency [10]

CC(C)(C)c1nc(-c2cccc(NS(=O)(=O)c3c(F)cccc3F)c2F)c(-c2ccnc(N)n2)s1
active: Potency [1] 18.7 µM
inactive: Potency [2] | Potency [3] | Potency [4] | Potency [5] | Potency [7]

CC1(C)[C@H]2CC[C@]3(C)[C@@H](C(=O)C=C4[C@@H]5C[C@@](C)(C(=O)O)CC[C@]5(C)CC[C@]43C)[C@@]2(C)CC[C@@H]1O
inactive: Potency [1] | Potency [2] | Potency [3] | Potency [4] | Potency [6] | Potency [7] | Potency [8] | Potency [9]

CC1(COc2ccc3c(c2)ncn3-c2ccc3cccc(N4CCC(N)CC4)c3n2)COC1
active: Potency [2] 0.001 µM | Potency [3] 6.11 µM | Potency [4] 10.5 µM | Potency [5] 13.7 µM | Potency [6] 0.59 µM
inactive: Potency [1] | Potency [9]

C[C@@H]1C[C@H]2[C@@H]3CCC4=CC(=O)C=C[C@]4(C)[C@@]3(F)[C@@H](O)C[C@]2(C)[C@@]1(O)C(=O)CO
inactive: Potency [1] | Potency [2] | Potency [3] | Potency [4] | Potency [5] | Potency [6] | Potency [8] | Potency [9] | Potency [10]

CN(C)c1nc(Cc2ccc(NC(=O)c3ccc(C(F)(F)F)cc3)cc2)nc(N(C)C)c1CC(=O)O
inactive: Potency [1] | Potency [2] | Potency [3] | Potency [4] | Potency [5] | Potency [6] | Potency [8] | Potency [9] | Potency [10]

COc1ccc(C=CC(=O)Nc2ccccc2C(=O)O)cc1OC
inactive: Potency [2] | Potency [3] | Potency [4] | Potency [5] | Potency [7] | Potency [8] | Potency [10]
active: Potency [1] 5.9 µM

CNC1[C@H](O)C(O[C@@H]2C(O)C(O[C@H]3O[C@H]([C@@H](C)NC)CC[C@H]3N)[C@@H](N)C[C@H]2N)OC[C@]1(C)O (stereo partly drawn)
inactive: Potency [1] | Potency [2] | Potency [3] | Potency [4] | Potency [5] | Potency [6] | Potency [8] | Potency [9]

COc1cc2nc(-c3cc(F)ccc3O)nc(N[C@@H]3CNC[C@@H]3C(C)(C)O)c2cc1OC
inactive: Potency [8]
active: Potency [1] 16.6 µM | Potency [2] 13.2 µM | Potency [3] 27.3 µM | Potency [4] 18.7 µM | Potency [5] 10.9 µM | Potency [6] 33.2 µM | Potency [10] 23.5 µM

Fc1ccc(CNc2ncnc3ccc(F)cc23)cc1
active: Potency [3] 4.32 µM | Potency [5] 6.85 µM
inactive: Potency [1] | Potency [2] | Potency [4] | Potency [7] | Potency [8]

CO[C@H]1C=CO[C@@]2(C)Oc3c(C)c(O)c4c(O)c(c(C=NN5CCN(C)CC5)c(O)c4c3C2=O)NC(=O)C(C)=CC=C[C@H](C)[C@H](O)[C@@H](C)[C@@H](O)[C@@H](C)[C@H](OC(C)=O)[C@H]1C
inactive: activity change, negative = cytotoxic [1] 22.3% [at 9.22 µM] | activity change, negative = cytotoxic [2] -8.14% [at 9.22 µM] | activity change, negative = cytotoxic [3] 2.32% [at 11.5 µM] | activity change, negative = cytotoxic [4] -3.68% [at 9.22 µM] | activity change, negative = cytotoxic [5] -1.83% [at 11.5 µM] | activity change, negative = cytotoxic [7] -12.4% [at 9.22 µM] | activity change, negative = cytotoxic [8] -5.37% [at 9.22 µM] | activity change, negative = cytotoxic [9] -1.05% [at 9.22 µM] | activity change, negative = cytotoxic [10] -8.55% [at 9.22 µM]

O=C(NCCCCN1CCOCC1)c1cc2ccccc2o1
inactive: Potency [1] | Potency [2] | Potency [3] | Potency [4] | Potency [5] | Potency [6] | Potency [8]

COc1ccc(-c2cc(=O)c3c(O)cc(O[C@@H]4O[C@H](CO[C@@H]5O[C@@H](C)[C@H](O)[C@@H](O)[C@@H]5O)[C@@H](O)[C@H](O)[C@@H]4O)cc3o2)cc1O
active: Potency [1] 16.6 µM
inactive: Potency [2] | Potency [3] | Potency [4] | Potency [5] | Potency [7] | Potency [8]

Cc1[nH]c(C=C2C(=O)Nc3ccc(S(=O)(=O)N(C)c4cccc(Cl)c4)cc32)c(C)c1C(=O)N1CCN(C)CC1
inactive: Potency [8]
active: Potency [1] 18.7 µM | Potency [2] 9.35 µM | Potency [3] 17.2 µM | Potency [4] 23.5 µM | Potency [5] 19.3 µM | Potency [6] 29.6 µM | Potency [9] 18.7 µM
